# Results taken from PubChem BioAssay AID624500 (National Center for Advancing Translational Sciences (NCATS), 2012).
# Inconclusive results are not listed. Active and inactive are the calls of the source. The call rests on the fitted dose curve; in most records, active means well fitted inhibition curve with a large enough effect; inconclusive means small, poorly fitted or top-dose-only effect; inactive means flat fitted curve, though single readings scatter.
# Molecular target: D(3) dopamine receptor (Homo sapiens) (UniProt P35462)
# Sequence (P35462 whole entry, looked up): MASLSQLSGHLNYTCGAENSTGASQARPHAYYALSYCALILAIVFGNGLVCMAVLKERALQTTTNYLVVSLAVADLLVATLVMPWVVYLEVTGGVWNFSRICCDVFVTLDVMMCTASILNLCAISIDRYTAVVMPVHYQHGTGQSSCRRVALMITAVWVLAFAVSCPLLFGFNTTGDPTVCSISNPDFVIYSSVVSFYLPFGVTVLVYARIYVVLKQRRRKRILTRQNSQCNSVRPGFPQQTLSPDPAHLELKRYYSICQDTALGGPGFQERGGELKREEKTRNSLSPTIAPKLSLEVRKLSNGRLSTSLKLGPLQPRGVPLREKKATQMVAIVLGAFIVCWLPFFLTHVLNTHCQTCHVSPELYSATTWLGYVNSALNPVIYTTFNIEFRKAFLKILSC
# Assay: HTS Assay for Allosteric Antagonists of the Human D2 Dopamine Receptor: SAR in D3 Beta Arrestin Assay
# Details: DiscoveRx PathHunter D3 beta-arrestin, luminescence, 90 min; series mostly up to 57.1 µM
# From the text: There is great interest in identifying small molecule ligands for G-protein coupled receptors (GPCRs) as nearly 50% of all FDA-approved drugs target these important receptor proteins. […] Amongst the dopamine receptors (DARs), the D2 is arguably one of the most validated drug targets in neurology and psychiatry. For instance, all receptor-based antiparkinsonian drugs primarily work via stimulating the D2 DAR, whereas all FDA-approved antipsychotic agents are antagonists of this receptor. The D2 DAR is also therapeutically targeted in other disorders such as restless legs syndrome, tardive dyskinesia, Tourette's syndrome, and hyperprolactinemia. […] This is an selectivity assay to test the lead compounds against the D3 receptor, using a beta arrestin assay. NIH Molecular Libraries Probe Production Network [MLPCN] NIH Chemical Genomics Center [NCGC] Grant: NS0676421 PI Name: David Sibley, National Institutes of Neurological Disorders and Stroke
# DiscoveRx D3 cells were thawed from frozen stock and seeded at 2,100 cells/ 3 uL/well media (DiscoveRx Plating Reagent 2) with MultiDrop Combi dispenser (Thermo Scientific, Logan, UT) onto white tissue culture treated 1536-well Aurora plates (Brooks Automation, Chelmsford, MA) and allowed to attach overnight at 37 deg C, 5% CO2. Next, 23 nL/well of compound solutions in DMSO were added with a pintool transfer (Kalypsis, San Diego, CA). As the positive control, 1 uL/well dopamine (EC100, 57 uM final concentration) diluted in buffer (HBSS + 10 mM HEPES + SMB + 0.1% Tween-20) was dispensed to 1 column of each plate. The rest of the plate was dispensed with buffer only, 1 uL/well as well. The cells were stimulated by compounds or dopamine control for 90 minutes at 37 deg C, 5% CO2, after which 1.5 ul/well of DiscoveRx detection reagent was added with BioRAPTR FRD dispenser. The detection reagent was prepared by mixing of Galacton Star Substrate, Emerald II solution and PathHunter buffer (supplied by the assay kit) together at 1:5:19 proportion accordingly just prior to dispensing. The plates were incubated at ambient temperature for 1 hour and then the luminescent signal was read on ViewLux plate reader (PerkinElmer, Waltham, MA).
row,Compound,Potency
1,CN1C(=O)c2ccccc2[S@@](=O)c2ccc(C(=O)NCCc3cccs3)cc21,inactive
2,CN1C(=O)c2ccccc2[S@](=O)c2ccc(C(=O)NCc3ccc(Br)cc3)cc21,4.58 µM (active)
3,CCN1C(=O)c2ccccc2S(=O)c2ccc(C(=O)NCc3ccc(OC)cc3)cc21 (stereo not drawn),5.76 µM (active)
4,CN1C(=O)c2ccccc2[S@](=O)c2ccc(C(=O)NCCc3cccs3)cc21,12.9 µM (active)
5,CCN1C(=O)c2ccccc2[S@](=O)c2ccc(C(=O)NCc3ccc(F)cc3)cc21,3.24 µM (active)
6,CCN1C(=O)c2ccccc2[S@](=O)c2ccc(C(=O)NCc3ccc(C#N)cc3)cc21,1.62 µM (active)
7,CN1C(=O)c2ccccc2[S@](=O)c2ccc(C(=O)NCc3ccc(Cl)cc3)cc21,10.2 µM (active)
8,CN1C(=O)c2ccccc2[S@](=O)c2ccc(C(=O)NCc3cccnc3)cc21,14.5 µM (active)
9,CN1C(=O)c2ccccc2[S@](=O)c2ccc(C(=O)NCCN3CCCC3)cc21,4.58 µM (active)
10,CCN1C(=O)c2ccccc2[S@](=O)c2ccc(C(=O)NCc3ccc(OC)cc3)cc21,2.89 µM (active)
11,OC1(c2ccc(Cl)cc2)CCN(Cc2c[nH]c3ccccc23)CC1,0.0646 µM (active)
12,CCN1C(=O)c2ccccc2[S@](=O)c2ccc(C(=O)N[C@H](C)c3ccc(Br)cc3)cc21,9.13 µM (active)
13,CN1C(=O)c2ccccc2S(=O)c2ccc(C(=O)NCCc3cccs3)cc21 (stereo not drawn),20.4 µM (active)
